According to PubChem BioAssay:
The source made the active and inactive calls.

How the values were obtained:
[1] = resazurin metabolic signal in HepG2 cells – cell-based, resazurin fluorescence, 24 h, PK04 Diversity Set, profiling panel (AID 1172); conditions: HepG2 viability, higher = more signal; also: test concentration not given here
[2] = budding yeast growth changes without added modifier – OD600, strain BY4716, 24 h, basal condition, primary screen (AID 1173); conditions: S. cerevisiae BY4716 growth, OD600, 24 h; higher = more signal, called active from +8 up or from −8 down
[3] = viability profiling in MM1S myeloma cells – cell-based, resazurin fluorescence, basal, 24 h, PK04 Diversity Set, profiling panel (AID 1174); conditions: higher = more signal, called active from +8 up or from −8 down;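 also: MM1S multiple myeloma cell line; test concentration not given here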
[4] = biological target: Dihydroorotate dehydrogenase (quinone), mitochondrial (Plasmodium falciparum (isolate 3D7)) (UniProt Q08210); test: inhibition of P. falciparum DHODH – biochemical, C-terminal His tag, absorbance 600 nm, primary screen (AID 1175); conditions: PfDHODH enzyme, DCIP absorbance 600 nm; higher = more signal, called active from +8 up or from −8 down;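 also: recombinant parasite enzyme with a five histidine tag at its C terminus; test concentration not given here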
Sequence of Dihydroorotate dehydrogenase (quinone), mitochondrial (Plasmodium falciparum (isolate 3D7)) (Q08210 whole entry, looked up): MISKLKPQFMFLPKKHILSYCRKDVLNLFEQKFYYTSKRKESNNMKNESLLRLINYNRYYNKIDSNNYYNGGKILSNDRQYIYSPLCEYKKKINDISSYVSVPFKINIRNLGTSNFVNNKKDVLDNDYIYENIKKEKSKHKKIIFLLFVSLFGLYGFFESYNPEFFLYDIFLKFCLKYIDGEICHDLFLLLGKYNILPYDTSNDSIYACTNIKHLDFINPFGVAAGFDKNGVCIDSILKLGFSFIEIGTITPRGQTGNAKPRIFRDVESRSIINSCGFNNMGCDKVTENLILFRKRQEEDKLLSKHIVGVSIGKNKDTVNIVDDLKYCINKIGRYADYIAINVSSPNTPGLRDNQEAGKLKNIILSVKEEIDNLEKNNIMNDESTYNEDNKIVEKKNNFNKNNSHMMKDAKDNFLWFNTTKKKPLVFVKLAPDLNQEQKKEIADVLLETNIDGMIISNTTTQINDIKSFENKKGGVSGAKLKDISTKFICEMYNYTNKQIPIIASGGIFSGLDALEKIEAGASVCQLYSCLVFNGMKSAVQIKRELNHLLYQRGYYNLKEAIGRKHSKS

[5] = growth modulation of vineyard yeast isolate – strain RM11-1a, OD600, basal, 24 h, primary screen (AID 1177);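 also: cultures grown under basal conditions with no added stressor; test concentration not given here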; conditions: S. cerevisiae RM11-1a growth, OD600, 24 h; higher = more signal, called active from +8 up or from −8 down
[6] = growth of efflux-deficient E. coli DRC39 – strain DRC39, OD650, 24 h, E. coli filamentation inducers, primary screen (AID 1178);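 also: growth measured as culture turbidity by optical density at 650 nm; test concentration not given here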; conditions: E. coli DRC39 acrAB, higher = more signal, called active from +8 up or from −8 down
[7] = growth of efflux-deficient E. coli DRC39 – strain DRC39, OD650, 48 h, E. coli filamentation inducers, primary screen (AID 1179);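 also: screen aims at cell division blockers that make cells filament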; conditions: E. coli DRC39 delta-acrAB growth, higher = more signal, called active from +8 up or from −8 down
[8] = viability profiling in RPMI8226 myeloma cells – cell-based, resazurin fluorescence, basal, 24 h, PK04 Diversity Set, profiling panel (AID 1180); conditions: higher = more signal;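 also: RPMI8826 multiple myeloma cell line at 5000 cells per well; test concentration not given here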
[9] = biological target: E3 ubiquitin-protein ligase XIAP (Homo sapiens) (UniProt P98170); test: small molecules binding XIAP protein – biophysical, small-molecule microarray, fluorescence 635 nm, primary screen (AID 1181); conditions: higher = more signal;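 also: score merges 667 nm emission and signal to noise over triplicate slides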
Sequence of E3 ubiquitin-protein ligase XIAP (Homo sapiens) (P98170 whole entry, looked up): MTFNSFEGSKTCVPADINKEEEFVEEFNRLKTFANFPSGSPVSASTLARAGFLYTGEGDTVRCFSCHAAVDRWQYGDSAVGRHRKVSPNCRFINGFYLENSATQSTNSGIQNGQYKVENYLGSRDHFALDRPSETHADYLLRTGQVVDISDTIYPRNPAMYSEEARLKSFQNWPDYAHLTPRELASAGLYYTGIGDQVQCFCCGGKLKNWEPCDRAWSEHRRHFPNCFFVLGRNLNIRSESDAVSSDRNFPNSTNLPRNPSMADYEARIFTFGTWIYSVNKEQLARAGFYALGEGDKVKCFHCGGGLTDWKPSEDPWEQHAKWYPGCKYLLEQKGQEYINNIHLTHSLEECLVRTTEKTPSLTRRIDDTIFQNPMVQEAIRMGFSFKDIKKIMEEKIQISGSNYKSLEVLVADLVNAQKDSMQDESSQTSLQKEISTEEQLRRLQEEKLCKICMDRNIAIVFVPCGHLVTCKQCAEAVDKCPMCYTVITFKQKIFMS

Row | SMILES | z-score [1] | z-score [2] | z-score [3] | composite z-score [4] | z-score [5] | z-score [6] | z-score [7] | z-score [8] | composite z-score [9]
1 | C[C@H]1NC(=O)[C@@H](C)NC(=O)[C@@]23C(=O)N[C@@H](Cc4ccccc4)C2[C@H](C)[C@@]2(C)O[C@H]2C3/C=C/C/C=C\CNC1=O (some centres not stated) | 0.0975 | -0.811 (inactive) | 1.02 (inactive) | 0.254 (inactive) | 0.776 (inactive) | 2.33 (inactive) | 1.58 (inactive) | 1.02 | -0.198
2 | C=CC(=O)O[C@@H](Cc1ccccc1)[C@H]1C2C=CCCC=C2CN1Cc1cccc(Cl)c1 (some centres not stated) | 1.36 | -2.29 (inactive) | 0.399 (inactive) | 0.566 (inactive) | -0.718 (inactive) | 2.63 (inactive) | 0.338 (inactive) | 1.26 | 0.348
3 | CC(C)[Si]1(C(C)C)O[C@@H](c2ccccc2)c2cc(C3CC3)nc(-c3ccc(Oc4ccccc4)cc3)c21 | 1.08 | -0.225 (inactive) | 1.35 (inactive) | 0.967 (inactive) | 1.15 (inactive) | 1.3 (inactive) | 0.734 (inactive) | 0.688 | -0.267
4 | CO[C@@H]1COC(=O)[C@H](C)NC(=O)CC=C[C@@H](C)[C@H](OC)COC(=O)[C@H](C)NC(=O)CC=C[C@H]1C | 0.542 | -0.786 (inactive) | 0.102 (inactive) | 0.32 (inactive) | -0.161 (inactive) | 0.884 (inactive) | 0.552 (inactive) | -0.171 | -0.142
5 | CCCNC(=O)[C@@H]1c2ccccc2C(=O)N(Cc2cc(F)cc(C(F)(F)F)c2)[C@H]1c1ccc(CO)cc1 | 0.527 | -1.69 (inactive) | 0.919 (inactive) | -0.0769 (inactive) | -1.41 (inactive) | 1.4 (inactive) | 0.576 (inactive) | 1.72 | -0.129
6 | O=C1c2ccccc2[C@](Cc2ccccc2I)(C(=O)NCC(F)(F)F)[C@H](c2ccc(CO)cc2)N1Cc1ccccc1C(F)(F)F | 0.226 | -1.29 (inactive) | 1.13 (inactive) | -0.449 (inactive) | -0.719 (inactive) | 0.775 (inactive) | 0.23 (inactive) | 1.69 | -0.174
7 | COCCOC(=O)N1C(=O)[C@@]2(c3ccccc31)[C@H](C(=O)N1CCc3cc(OC)c(OC)cc3C1)[C@H]1C(=O)O[C@H](c3ccccc3)[C@H](c3ccccc3)N1[C@@H]2c1ccccc1OCCO | 0.223 | 1.03 (inactive) | -0.517 (inactive) | -1.85 (inactive) | -0.446 (inactive) | 0.659 (inactive) | 1.31 (inactive) | 0.673 | -0.042
8 | CO[C@H]1COC(=O)[C@H](C)NC(=O)CC=C[C@@H](C)[C@H](NS(=O)(=O)c2ccc(C)cc2)COC(=O)[C@@H](OCc2ccccc2)C=C[C@@H]1C | 0.618 | 0.156 (inactive) | 1.03 (inactive) | 0.604 (inactive) | 1.25 (inactive) | 0.292 (inactive) | 0.104 (inactive) | 0.775 | -0.0123
9 | CCCNC(=O)[C@@]1(Sc2ccc(C)cc2)CC(=O)N(Cc2ccccc2Cl)[C@@H]1c1ccc(CO)cc1 | -0.48 | -0.573 (inactive) | 1.12 (inactive) | -3.67 (inactive) | -2.58 (inactive) | 1.23 (inactive) | 0.337 (inactive) | 1.13 | 0.105
10 | CO[C@]12C=C(Br)[C@@H](C[C@@H]1c1ccccc1)[C@@]1(CO1)C2=O | 0.418 | -5.19 (inactive) | 0.0036 (inactive) | 1.03 (inactive) | -0.123 (inactive) | 2.39 (inactive) | 1.29 (inactive) | 0.63 | -0.142
11 | CC(C)[Si](OCCCNS(=O)(=O)c1ccc(Br)cc1)(C(C)C)C(C)C | 1.49 | -1.79 (inactive) | 0.766 (inactive) | 0.0026 (inactive) | -2.85 (inactive) | 2.79 (inactive) | 2.3 (inactive) | -1.26 | -0.18
12 | CC(C)[Si]1(C(C)C)OCc2cc(C3CC3)nc(-c3ccccc3)c21 | 0.883 | -1.53 (inactive) | 0.972 (inactive) | 0.135 (inactive) | -1.75 (inactive) | 1.39 (inactive) | 0.656 (inactive) | 0.536 | 0.0399
13 | COc1cc2c(cc1OC)CN(C(=O)[C@@H]1[C@H]3C(=O)O[C@H](c4ccccc4)[C@H](c4ccccc4)N3[C@H](c3ccccc3OCCO)[C@@]13C(=O)Nc1ccccc13)CC2 | 0.193 | 1.34 (inactive) | 0.255 (inactive) | -0.495 (inactive) | 3.1 (inactive) | 0.392 (inactive) | 0.952 (inactive) | 0.105 | -0.127
